Assay results as given in PubChem BioAssay AID2216 (Broad Institute, 2009).
Hit rate of the full screen: of about 300,000 compounds, about 3,300 (1.1%) were called active. Another 6% or so got no clear call; they are omitted. The entries come from a sample that favours actives as a whole. Values without a mark were called inactive.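 How the source made its calls: active means more than half of the replicate wells show a fall in the fluorescence ratio signal beyond about 16% (limit read from the data, passing the limit was not always enough); inconclusive means exactly half of the replicate wells pass the set limit; inactive means fewer than half of replicates pass the limit.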

The molecules below were run on Ran GTPase (GTP-bound) - importin-beta complex (assay: inhibitors of RanGTP-importin-beta interaction, primary screen, biochemical, FRET, CFP-Ran, YFP-importin-beta, homogeneous (AID 2216;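 further: 0% = DMSO wells and 100% = Ran loaded with GDP instead of GTP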)). Conditions: cell-free CFP-Ran/YFP-importin-beta FRET ratio; hits give high values; concentration not given here.

SMILES	inhibition
COc1cc(Cn2c(N)c(C(=O)NCc3ccco3)c3nc4ccccc4nc32)cc(OC)c1OC	54% (active)
COC(=O)C1=C(c2ccccc2)C[C@@H]2CC[C@H]1N2C(=O)NCc1ccco1	1.27%
CCOC(=O)C(O)(c1ccc(NC(=O)c2ccco2)c(OC)c1)C(F)(F)F (stereo not given)	-1.67%
C/C(=N/O)c1ccc2ccc3ccccc3c2c1	4.2%
CC[C@H]1CC2CN3CCc4c([nH]c5ccccc45)C(C(=O)OC)(C2)C13 (stereo not given in full)	-1.66%
